Rows were chosen to be rich in hits. Some 12% of all compounds tested hit in one or more screens of this group.
Lmaj promast: inhibitors of Leishmania major promastigote growth; hit rate 9% among 200,000; Leishmania major promastigotes, resazurin fluorescence viability; inhibition, % at 10 µM; in the data active = inhibition above about 50%;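 note: promastigotes grown with compound for 44 hours at 28 °C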
CHOP inh: inhibitors of CHOP induction in ER stress response | CHO-K1 CHOP-promoter luciferase, tunicamycin-induced, 15-18 h | inhibition, % at 10 µM | hit rate 3.8% among 220,000;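 active = compounds that reduced the stress-induced luciferase reporter signal by more than about 70% of percent inhibition, limit read from the data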;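 note: 0% = tunicamycin plus vehicle and 100% = wells without tunicamycin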
Arbovirus inh: blocks arbovirus infection. arbovirus infection cell-based antiviral screen. inhibition, % at 10 µM. hit rate 0.37% among 200,000; in the data active = inhibition above about 30%
WT yeast gro inh: growth inhibition of WT yeast, mitochondrial fusion screen; inhibition, % at 10 µM; mitochondrial fusion phenotypic screen, WT strain; hit rate 2.1% among 190,000; in the data active = inhibition above about 58%; tested in S. cerevisiae
Numbers without * were called inactive; . = no result given.

SMILES	Lmaj promast	CHOP inh	Arbovirus inh	WT yeast gro inh
COc1ccc(NC(=O)C(C)N2C(=O)c3ccccc3C2=O)cc1S(=O)(=O)N1CCOCC1 (centres undefined)	9.7	-6.4	3.9	-0.6
Cc1ccc(N=CC2=C(O)CC(c3ccco3)CC2=O)cc1 (centres undefined)	-6.2	41.7	2.8	10.3
COc1ccc(CN2CCN(S(=O)(=O)c3ccc(C)cc3)CC2)cc1Br	67.7*	24.7	-9.8	35.6
Cc1cccc(-n2cc(CNCCc3nc(C)cc(C)n3)c(-c3cccc(F)c3)n2)c1	.	9.3	.	.
Cc1nnc2sc(-c3cccc(NC(=O)c4ccc(-c5cccc(Cl)c5)o4)c3)nn12	98.2*	.	.	.
O=C1N=C(N2CCc3ccccc3C2)S/C1=C\c1cccc(O)c1	2.0	-9.9	6.7	-11.9
CN(c1ccccc1)S(=O)(=O)c1ccc(NC(=S)NC(=O)c2ccccc2)cc1	100.0*	15.3	5.9	29.9
Cc1cc(C)c2c(=O)n(CC(=O)N3CCC(Cc4ccccc4)CC3)sc2n1	78.2*	106.7*	-6.3	64.1
Cc1ccc2nc(-c3ccc(NS(=O)(=O)c4ccc(F)cc4)cc3)sc2c1	64.7*	104.0*	-38.6	95.0
CN(C)CCOc1nc(-c2ccccc2)nc2c1oc1ccccc12	99.8*	44.1	-48.0	13.7
Cc1cccc(C2=NC(C(F)(F)F)(C(F)(F)F)c3c(n(-c4ccc(F)cc4)c(=O)[nH]c3=O)N2)c1	74.5*	22.7	5.8	-0.7
Cn1c(=O)n(C)c2cc(NC(=O)CSc3nnc(-c4ccccc4O)n3-c3ccccc3)ccc21	60.2*	11.6	5.0	-2.3
Cc1ccc(C2C3CSCC=C3C(C#N)=C(N)C2(C#N)C#N)cc1 (centres undefined)	61.0*	-27.4	5.5	-5.0
Cc1cccc(N2CCN(C(=O)Cn3sc4nc(C)cc(C)c4c3=O)CC2C)c1 (centres undefined)	-14.4	99.0*	-39.3	55.4
COc1ccc(/C=C2\SC(c3ccc(C)cc3)=NC2=O)cc1OC	3.9	37.1	-15.7	5.7
COc1ccccc1OCCC(=O)OCC(=O)c1c(N)n(C)c(=O)n(C)c1=O	-3.1	12.6	1.9	-0.5
COC(=O)c1ccccc1NC(=O)CN1CCC(n2nnc3cc(F)ccc32)CC1	-1.7	19.4	40.2*	6.0
CCCN1CCC(N2CCN(c3cccc(C(F)(F)F)c3)CC2)CC1	100.2*	-37.3	-18.9	3.9
COc1ccc(/C=C/C(=O)c2cc(F)ccc2OC(=O)c2ccccc2)cc1OC	100.3*	.	.	.
COc1c(Cl)cc(Cl)cc1/C=C/C(=O)c1ccc(NC(=O)c2cccs2)cc1	100.4*	-115.9	-44.4	24.1
CC1=CC(C)(C)N2C(=O)C3(C(C#N)=C(N)OC4=C3C(=O)CC(C)(C)C4)c3cccc1c32 (centres undefined)	0.2	21.0	9.6	-2.4
Cc1ccc(-n2c(C)nc3c(cnn3-c3ccccc3Cl)c2=O)cc1C	1.5	21.1	0.2	5.0
C(#Cc1ccccc1)C[N+]1(CC#Cc2ccccc2)CCCC1	100.1*	11.8	6.8	7.1
COC(=O)C(NC(=O)C(C)NC(=O)OCc1ccccc1)C(C)C (centres undefined)	.	7.3	.	.
CCC(C)Nc1nc2c(c(=O)n(C)c(=O)n2C)n1C (centres undefined)	.	-6.4	.	.
SMILES	Lmaj promast	CHOP inh	Arbovirus inh	WT yeast gro inh
Cc1ccc(C(C(=O)NC(C)(C)C)N(Cc2ccccc2)C(=O)c2snc(C(N)=O)c2N)o1 (centres undefined)	54.5*	1.8	14.6	11.3
COc1ccc(C)cc1-n1nnnc1SCc1nc2ccccc2s1	82.5*	47.0	10.7	25.2
Cc1ccc(NC(=O)NCc2c(C)nn(C)c2C)cc1Cl	-5.7	-0.7	-11.3	-13.7
NC(N)=N/N=C/c1cc([N+](=O)[O-])ccc1O	6.2	-5.6	-11.6	-7.8
CCOc1ccc(-c2nc(N)ncc2-c2ccc(OC)cc2)c(O)c1	6.5	43.9	16.0	12.5
Cc1cccc(NC(=S)NC2CC3CCCC(C2)N3Cc2ccccc2)c1C (centres undefined)	86.8*	11.7	17.2	-3.2
CCCN(Cc1ccccc1)C(=S)Nc1ccc(OCC)cc1	0.0	-23.2	5.3	37.2
CCCCn1c(SCc2cccc([N+](=O)[O-])c2)nc2ccsc2c1=O	9.9	58.2	34.4*	7.0
Cc1cccc2sc(NC(=O)C3c4ccccc4Oc4ccccc43)nc12	80.6*	65.6	-16.3	0.8
Cc1cc(NC(=O)c2ccccc2F)n(-c2nc3ccccc3[nH]2)n1	12.2	-23.4	-15.6	0.9
CCn1c2ccccc2c2cc(/C=N/NC(=O)c3cc(O)cc(O)c3)ccc21	0.5	-7.0	-12.8	-0.6
COc1cc2c(cc1NCc1ccc3c(c1)OCO3)oc1ccccc12	-2.0	26.9	-12.7	13.3
CCCC[n+]1ccn(C2=C([O-])c3ccccc3C(=O)/C2=N\S(=O)(=O)c2ccc(Br)cc2)c1	34.8	-34.8	-12.6	5.2
CC1CC1C(=O)Nc1nc(-c2ccc(Cl)s2)cs1 (centres undefined)	-1.7	52.5	44.4*	21.2
COc1ccc(C(=O)Nc2cccc([N+](=O)[O-])c2)cc1Br	-3.4	.	.	.
CCOc1ccc(-c2nc(-c3cccnc3)no2)cc1OCC	80.5*	38.8	17.4	6.4
CCCC(c1nnnn1Cc1ccc(F)cc1)N1CCN(C2CCCCC2)CC1 (centres undefined)	71.6*	30.1	-13.2	11.4
N#CC1=C(N)OC2=C(C(=O)CCC2)[C@]12C(=O)N(CC(N)=O)c1ccccc12	-0.2	5.5	-6.6	6.3
CN(Cc1nc(-c2cccs2)no1)CC1(N2CCOCC2)CCCCC1	1.4	18.6	-5.5	5.9
N#CC(C#N)=Cc1cc2ccccc2nc1N1CCCCC1	82.1*	-30.6	32.0*	-26.9
S=C(NCCc1ccccc1)Nc1ccc(Nc2ccccc2)cc1	11.9	-10.0	-16.7	82.5*
O=C(CCCN1C(=O)S/C(=C\c2ccccc2)C1=O)NNC(=O)c1ccccc1O	-1.9	95.2*	-19.3	8.7
CC(C)(C)C1=CC=C(C(C)(C)C)C(=O)C1=O	.	-105.3	.	.
O=C(Oc1ccccc1)c1cccnc1Oc1ccccc1	.	7.0	.	.
O=C(CCCn1c(=S)[nH]c2ccccc2c1=O)NCCSCc1ccccc1	-6.4	3.6	0.5	7.5
SMILES	Lmaj promast	CHOP inh	Arbovirus inh	WT yeast gro inh
O=C(NCCCN1CCOCC1)/C(=C/c1ccc(F)cc1)NC(=O)c1ccccc1	-9.0	-0.4	4.8	-5.6
CN(C)CCNC(=O)/C(=C/c1ccc(-c2cccc(Cl)c2)o1)NC(=O)c1ccccc1	100.4*	31.8	-38.6	-5.1
CCCc1cc(=O)[nH]c(SCc2nc3ccc([N+](=O)[O-])cc3[nH]2)n1	41.3	-7.6	4.2	-11.6
CN1CCN(C(N)=NC(=O)c2ccccc2)CC1	-8.2	16.1	3.1	-16.9
CSc1ccc(/C=C(\NC(=O)c2ccc(C)cc2)C(=O)NN)cc1	.	19.6	.	.
COc1ccc(N2CCN(c3cnc4ccccc4n3)CC2)cc1	-3.9	-26.3	-8.2	4.0
Cc1nc2ccc(NC(=O)Cc3c(F)cccc3Cl)cc2s1	.	-14.6	.	.
Clc1ccc(CSc2ncnc3nc[nH]c23)cc1	-9.7	25.3	-31.7	26.8
NC(N)=NCC(O)CN(c1ccccc1)c1ccccc1 (centres undefined)	.	-2.6	.	.
CSc1cccc(NC(=O)Nc2nc3c(C)cccc3s2)c1	.	-15.2	.	.
Cc1csc(NC(=O)C(F)(F)F)n1	-6.8	12.6	1.2	-13.1
Cc1nonc1OCCNCc1c(C(=O)N2CCCCCCC2)nc2ccc(Cl)cn12	0.2	17.4	4.2	4.6
COCC(=O)NC1CC2CCCC(C1)N2Cc1ccccc1 (centres undefined)	0.1	12.5	2.6	5.0
Cc1nc([N+](=O)[O-])c(Br)n1CC(=O)c1ccc(F)cc1	89.1*	-178.7	-11.6	-15.8
NS(=O)(=O)c1ccc(NCc2cc(Cl)ccc2OCc2ccccc2F)cc1	27.7	70.3*	-35.5	-2.4
O=C(c1cc2ccccc2oc1=O)N(c1ccc(Cl)cc1)C1C=CS(=O)(=O)C1 (centres undefined)	61.1*	19.4	-1.2	-0.4
COc1ccc(NC(=S)Nc2ccc(C)c(S(=O)(=O)N3CCCCC3)c2)cc1	76.3*	61.3	12.9	-18.8
